This is part of a sample that, as a whole, favours compounds with a hit. Of some 83,000 tested, about 20% had one in any assay.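 Each cell line was grown in a 96-well plate and treated with one concentration of compound for 48 hours. Values below 10 were considered active.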 The source made the active and inactive calls.
Experiments:
Assay in all cases: NCI-60 one-dose screen, 48 h (100 = growth as untreated, 0 = no growth, -100 = all killed)
Settings in all cases: 10 µM unless noted
HCT-15 colon = system: HCT-15 colon
HT29 colon = system: HT29 colon
SNB-75 CNS = system: SNB-75 CNS
SNB-19 CNS = system: SNB-19 CNS
U251 CNS = system: U251 CNS
UACC-62 melanoma = system: UACC-62 melanoma
LOX IMVI melanoma = system: LOX IMVI melanoma
SK-MEL-28 melanoma = system: SK-MEL-28 melanoma
SK-MEL-2 melanoma = system: SK-MEL-2 melanoma
EKVX NSCLC = system: EKVX NSCLC
SN12C renal = system: SN12C renal
UO-31 renal = system: UO-31 renal
TK-10 renal = system: TK-10 renal
ACHN renal = system: ACHN renal
CAKI-1 renal = system: CAKI-1 renal
A498 renal = system: A498 renal
CCRF-CEM leukemia = system: CCRF-CEM leukemia
MOLT-4 leukemia = system: MOLT-4 leukemia
SK-MEL-5 melanoma = system: SK-MEL-5 melanoma
PC-3 prostate = system: PC-3 prostate

Measured: growth

CNC(C)[C@H]1CCC2C3CCC4C[C@@H](N(C)C(=O)c5ccccc5)CC[C@]4(C)C3CC[C@@]21C (stereo partly specified)
inactive: SNB-75 CNS 15.5% | SNB-19 CNS 66.6% | U251 CNS 29.9% | SK-MEL-2 melanoma 38.7% | EKVX NSCLC 24.5% | SN12C renal 34.6% | TK-10 renal 65.4% | ACHN renal 46.9% | CAKI-1 renal 58.2% | A498 renal 57.3% | CCRF-CEM leukemia 21.7% | MOLT-4 leukemia 16.5%
active: HCT-15 colon -42.2% | HT29 colon -33.3% | UACC-62 melanoma -66% | LOX IMVI melanoma -52.2% | SK-MEL-28 melanoma -71.4% | UO-31 renal -9.71%

CCCCCCN(CCCCCC)c1ccc(/C=C2/SC(=O)NC2=O)c(C)c1
inactive: HCT-15 colon 75.7% | HT29 colon 79.6% | SNB-75 CNS 78.8% | SNB-19 CNS 96% | U251 CNS 75.5% | SK-MEL-5 melanoma 82.1% | UACC-62 melanoma 73.1% | LOX IMVI melanoma 86.5% | SK-MEL-28 melanoma 93.8% | SK-MEL-2 melanoma 83% | EKVX NSCLC 79.1% | SN12C renal 80.7% | UO-31 renal 64.1% | TK-10 renal 108% | ACHN renal 93.4% | CAKI-1 renal 84.1% | A498 renal 82.9% | CCRF-CEM leukemia 73% | MOLT-4 leukemia 75.1%

CN1CCN(c2ccc(-c3cc4c(Nc5ccc(F)c(Cl)c5)ncnn4c3)cc2)CC1
active: HCT-15 colon -12.8% | HT29 colon 7.09% | LOX IMVI melanoma -53.6%
inactive: SNB-75 CNS 80.5% | SNB-19 CNS 103% | U251 CNS 66% | SK-MEL-5 melanoma 87.5% | UACC-62 melanoma 53.2% | SK-MEL-28 melanoma 71.5% | SK-MEL-2 melanoma 103% | EKVX NSCLC 83.5% | SN12C renal 70.1% | TK-10 renal 73.6% | ACHN renal 44% | CAKI-1 renal 66.8% | A498 renal 61.9% | CCRF-CEM leukemia 28.9% | MOLT-4 leukemia 34.2%

CCOC(=O)C1=C(N)Oc2c(sc3c(C)cccc23)C1c1ccc(Cl)cc1 (stereo unspecified)
inactive: HCT-15 colon 15% | HT29 colon 14.8% | SNB-19 CNS 28.1% | U251 CNS 31.7% | SK-MEL-5 melanoma 39.5% | UACC-62 melanoma 12.1% | LOX IMVI melanoma 36.2% | SK-MEL-28 melanoma 53.6% | SK-MEL-2 melanoma 46.6% | EKVX NSCLC 48.3% | SN12C renal 38.6% | UO-31 renal 38.5% | TK-10 renal 78.7% | ACHN renal 39.5% | CCRF-CEM leukemia 17% | MOLT-4 leukemia 32.9%
active: SNB-75 CNS -9.45% | CAKI-1 renal 2.8% | A498 renal 3.91%

Cc1ccc2c(n1)C(=O)C(Cl)=C(Nc1ccccc1C(C)C)C2=O
inactive: HCT-15 colon 27.6% | HT29 colon 106% | SNB-75 CNS 85.7% | SNB-19 CNS 76.7% | U251 CNS 80.4% | SK-MEL-5 melanoma 69% | UACC-62 melanoma 45.2% | LOX IMVI melanoma 14.7% | SK-MEL-28 melanoma 65.8% | SK-MEL-2 melanoma 64% | EKVX NSCLC 95.8% | SN12C renal 23.7% | UO-31 renal 57% | TK-10 renal 165% | ACHN renal 49.2% | CAKI-1 renal 35% | A498 renal 99.7% | CCRF-CEM leukemia 35.7% | MOLT-4 leukemia 31.9%

COc1ccc2c(c1)nc(NNC(=O)c1cnccn1)c1cccn12
active: LOX IMVI melanoma 9.17% | UO-31 renal 4.76% | ACHN renal 7.83% | MOLT-4 leukemia 5.36%
inactive: HCT-15 colon 21.5% | HT29 colon 27.2% | SNB-75 CNS 70.5% | SNB-19 CNS 31.3% | U251 CNS 27.3% | SK-MEL-5 melanoma 26.4% | UACC-62 melanoma 11.5% | SK-MEL-28 melanoma 25.1% | SK-MEL-2 melanoma 64.8% | EKVX NSCLC 22.2% | SN12C renal 35.4% | TK-10 renal 31.1% | CAKI-1 renal 21.3% | A498 renal 49.2% | CCRF-CEM leukemia 11.7%

NC[C@@H]1O[C@H](O[C@@H]2[C@@H](CO)OC(O[C@@H]3[C@@H](O)[C@H](N)C[C@H](N)[C@H]3OC3O[C@H](CN)[C@@H](O)[C@H](O)[C@H]3N)[C@@H]2O)[C@H](N)[C@@H](O)[C@@H]1O (stereo partly specified)
inactive: HCT-15 colon 103% | HT29 colon 109% | SNB-75 CNS 106% | SNB-19 CNS 115% | U251 CNS 102% | SK-MEL-5 melanoma 106% | UACC-62 melanoma 118% | LOX IMVI melanoma 101% | SK-MEL-28 melanoma 111% | SK-MEL-2 melanoma 125% | EKVX NSCLC 98.4% | SN12C renal 117% | UO-31 renal 109% | TK-10 renal 120% | ACHN renal 105% | CAKI-1 renal 99.5% | A498 renal 108% | CCRF-CEM leukemia 97.5% | MOLT-4 leukemia 112%

Fc1cc(-c2nnc3n2NC(=Nc2ccc(Cl)cc2)CS3)c(Cl)cc1Cl
inactive: HCT-15 colon 97.3% | HT29 colon 93.8% | SNB-75 CNS 71.7% | SNB-19 CNS 93.6% | U251 CNS 94.9% | SK-MEL-5 melanoma 88.9% | UACC-62 melanoma 81.4% | LOX IMVI melanoma 86.5% | SK-MEL-28 melanoma 99% | SK-MEL-2 melanoma 88.3% | EKVX NSCLC 95.2% | SN12C renal 108% | UO-31 renal 65.6% | TK-10 renal 91.6% | ACHN renal 95.2% | CAKI-1 renal 94.2% | A498 renal 77.8% | CCRF-CEM leukemia 214% | MOLT-4 leukemia 87%

CCCCCCNC(=O)Oc1ccc(/C(=C(\C)c2ccc(Cl)cc2)c2ccc(OCCCN(C)C)cc2)cc1
inactive: SNB-75 CNS 79.1% | SNB-19 CNS 79.8% | U251 CNS 42% | SK-MEL-5 melanoma 86.2% | UACC-62 melanoma 96.9% | LOX IMVI melanoma 39.5% | SK-MEL-28 melanoma 97.2% | SK-MEL-2 melanoma 92.1% | EKVX NSCLC 83% | SN12C renal 90% | UO-31 renal 55.4% | TK-10 renal 75.8% | ACHN renal 94.3% | CAKI-1 renal 96.2% | A498 renal 85.7% | CCRF-CEM leukemia 70.7% | MOLT-4 leukemia 37.3%
active: HCT-15 colon 8.75% | HT29 colon 0.63%

N#Cc1c(Nc2cccc(Cl)c2)sc(C(=O)c2cc3cc(Cl)ccc3o2)c1N
inactive: HCT-15 colon 72.6% | HT29 colon 80.5% | SNB-75 CNS 101% | SNB-19 CNS 97.5% | U251 CNS 62.6% | SK-MEL-5 melanoma 73.4% | UACC-62 melanoma 78.6% | LOX IMVI melanoma 85.9% | SK-MEL-28 melanoma 94.3% | SK-MEL-2 melanoma 71.4% | EKVX NSCLC 158% | SN12C renal 81.3% | UO-31 renal 81% | TK-10 renal 127% | ACHN renal 112% | CAKI-1 renal 151% | A498 renal 128% | CCRF-CEM leukemia 52.8% | MOLT-4 leukemia 66.6%

COc1cc2cc(Oc3ccc(NC(=O)Nc4cccc(C(F)(F)F)c4)cc3)c(C)nc2cc1OCCN1CCOCC1
inactive: HCT-15 colon 27.2% | HT29 colon 35.3% | SNB-75 CNS 77.8% | SNB-19 CNS 30.7% | U251 CNS 28% | UACC-62 melanoma 50.8% | LOX IMVI melanoma 38.2% | SK-MEL-28 melanoma 68.8% | SK-MEL-2 melanoma 78.6% | EKVX NSCLC 25.4% | SN12C renal 47.7% | UO-31 renal 51.8% | TK-10 renal 66.3% | ACHN renal 21.4% | CAKI-1 renal 56.2% | A498 renal 64.2% | CCRF-CEM leukemia 23.9%
active: SK-MEL-5 melanoma 6.62% | MOLT-4 leukemia 6.76%

N#Cc1c(-c2ccc(Cl)cc2)nc2c(c(-c3ccccc3)nn2-c2ccccc2)c1-c1ccc(O)cc1
active: SN12C renal -18.4%
inactive: HCT-15 colon 27.2% | HT29 colon 91.8% | SNB-75 CNS 42.6% | SNB-19 CNS 65% | U251 CNS 34% | SK-MEL-5 melanoma 56.3% | UACC-62 melanoma 53.6% | LOX IMVI melanoma 26.5% | SK-MEL-28 melanoma 56.4% | SK-MEL-2 melanoma 74.5% | UO-31 renal 30.5% | TK-10 renal 17.2% | ACHN renal 56% | CAKI-1 renal 40.2% | A498 renal 79.3% | CCRF-CEM leukemia 27% | MOLT-4 leukemia 24.3%

COc1ccc2c(c1)C(C)Cc1c(ncnc1-n1c(C)nc3ccccc31)N2C (stereo unspecified)
active: HT29 colon 7.08% | SNB-75 CNS -4.89% | A498 renal -9.67%
inactive: HCT-15 colon 22.8% | U251 CNS 25.6% | PC-3 prostate 16.2% | SK-MEL-5 melanoma 20% | UACC-62 melanoma 23.3% | LOX IMVI melanoma 25.7% | SK-MEL-28 melanoma 66.4% | SK-MEL-2 melanoma 33.9% | EKVX NSCLC 43.4% | SN12C renal 35.8% | UO-31 renal 37.3% | TK-10 renal 57% | ACHN renal 51.4% | CAKI-1 renal 25.2% | CCRF-CEM leukemia 18.3% | MOLT-4 leukemia 20.6%

COc1cc(C(=O)c2cc(C)c3[nH]c4ccc(C)cc4c3c2C)cc(OC)c1OC
inactive: HT29 colon 10.6% | SNB-75 CNS 39.7% | U251 CNS 19.2% | PC-3 prostate 23.4% | UACC-62 melanoma 62.7% | LOX IMVI melanoma 10.9% | SK-MEL-28 melanoma 57.1% | SK-MEL-2 melanoma 60.4% | EKVX NSCLC 44.1% | SN12C renal 22.5% | UO-31 renal 24.9% | TK-10 renal 87.5% | ACHN renal 26.4% | CAKI-1 renal 24.2% | CCRF-CEM leukemia 14.2% | MOLT-4 leukemia 16.8%
active: HCT-15 colon 8.81% | SK-MEL-5 melanoma -42.3% | A498 renal -8.86%

Cc1ccc2sc3c(NCCN)nc4ccccc4c3c(=O)c2c1
inactive: HCT-15 colon 29% | HT29 colon 10.8% | SNB-75 CNS 77.2% | U251 CNS 49.7% | PC-3 prostate 79.5% | SK-MEL-5 melanoma 95.6% | UACC-62 melanoma 99.4% | LOX IMVI melanoma 15.6% | SK-MEL-28 melanoma 111% | SK-MEL-2 melanoma 105% | EKVX NSCLC 88% | SN12C renal 69.3% | UO-31 renal 50.6% | TK-10 renal 96.2% | ACHN renal 66.4% | CAKI-1 renal 42.7% | A498 renal 61.6% | CCRF-CEM leukemia 32.8% | MOLT-4 leukemia 49%

Cn1cc(C(=O)c2nc(-c3cn(C)c4ccc(F)cc34)no2)c2cc(F)ccc21
inactive: HCT-15 colon 93.4% | HT29 colon 95.5% | SNB-75 CNS 87.4% | U251 CNS 98.1% | PC-3 prostate 80.3% | SK-MEL-5 melanoma 94.2% | UACC-62 melanoma 88.4% | LOX IMVI melanoma 97.4% | SK-MEL-28 melanoma 110% | SK-MEL-2 melanoma 102% | EKVX NSCLC 107% | SN12C renal 91.9% | UO-31 renal 63% | TK-10 renal 108% | ACHN renal 94.1% | CAKI-1 renal 88.9% | A498 renal 113% | CCRF-CEM leukemia 92% | MOLT-4 leukemia 99.6%
